An excerpt weighted towards active compounds, which were near 1.7% of everything screened.
PABP1 MLLE inh: blocks PAM2 peptide binding to the PABP1 MLLE domain. P11940. GST-MLLE / FITC-PAM2 fluorescence polarization. 0.36% of 360,000 active. inhibition, % at 20 µM; in the data active = inhibition above about 35%, passing the limit was not always enough
EBV gp42 block: EBV gp42 inhibition; Q1HVG2; Fluorescence polarization binding assay, mP read-out; inhibition, % (tested at 21.74 µM); 0.42% of 220,000 active; AID 1085; in the data active = inhibition above about 50%
eIF4E-4G inh: inhibitors of eIF4E and eIF4G interaction in translation initiation. TR-FRET eIF4E-eIF4GI(517-606) binding, 2 h. inhibition, % at 21.7 µM. 0.37% of 220,000 active;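 active = inhibition above about 30%, limit read from the data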
Target sequence (P63073 whole entry, looked up): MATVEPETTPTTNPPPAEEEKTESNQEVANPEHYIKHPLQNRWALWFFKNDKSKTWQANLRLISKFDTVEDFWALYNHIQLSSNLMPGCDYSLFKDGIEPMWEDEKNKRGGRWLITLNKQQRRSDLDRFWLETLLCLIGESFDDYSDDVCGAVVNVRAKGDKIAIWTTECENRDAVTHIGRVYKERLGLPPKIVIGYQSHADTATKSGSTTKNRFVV
Target sequence (Q04637 whole entry, looked up): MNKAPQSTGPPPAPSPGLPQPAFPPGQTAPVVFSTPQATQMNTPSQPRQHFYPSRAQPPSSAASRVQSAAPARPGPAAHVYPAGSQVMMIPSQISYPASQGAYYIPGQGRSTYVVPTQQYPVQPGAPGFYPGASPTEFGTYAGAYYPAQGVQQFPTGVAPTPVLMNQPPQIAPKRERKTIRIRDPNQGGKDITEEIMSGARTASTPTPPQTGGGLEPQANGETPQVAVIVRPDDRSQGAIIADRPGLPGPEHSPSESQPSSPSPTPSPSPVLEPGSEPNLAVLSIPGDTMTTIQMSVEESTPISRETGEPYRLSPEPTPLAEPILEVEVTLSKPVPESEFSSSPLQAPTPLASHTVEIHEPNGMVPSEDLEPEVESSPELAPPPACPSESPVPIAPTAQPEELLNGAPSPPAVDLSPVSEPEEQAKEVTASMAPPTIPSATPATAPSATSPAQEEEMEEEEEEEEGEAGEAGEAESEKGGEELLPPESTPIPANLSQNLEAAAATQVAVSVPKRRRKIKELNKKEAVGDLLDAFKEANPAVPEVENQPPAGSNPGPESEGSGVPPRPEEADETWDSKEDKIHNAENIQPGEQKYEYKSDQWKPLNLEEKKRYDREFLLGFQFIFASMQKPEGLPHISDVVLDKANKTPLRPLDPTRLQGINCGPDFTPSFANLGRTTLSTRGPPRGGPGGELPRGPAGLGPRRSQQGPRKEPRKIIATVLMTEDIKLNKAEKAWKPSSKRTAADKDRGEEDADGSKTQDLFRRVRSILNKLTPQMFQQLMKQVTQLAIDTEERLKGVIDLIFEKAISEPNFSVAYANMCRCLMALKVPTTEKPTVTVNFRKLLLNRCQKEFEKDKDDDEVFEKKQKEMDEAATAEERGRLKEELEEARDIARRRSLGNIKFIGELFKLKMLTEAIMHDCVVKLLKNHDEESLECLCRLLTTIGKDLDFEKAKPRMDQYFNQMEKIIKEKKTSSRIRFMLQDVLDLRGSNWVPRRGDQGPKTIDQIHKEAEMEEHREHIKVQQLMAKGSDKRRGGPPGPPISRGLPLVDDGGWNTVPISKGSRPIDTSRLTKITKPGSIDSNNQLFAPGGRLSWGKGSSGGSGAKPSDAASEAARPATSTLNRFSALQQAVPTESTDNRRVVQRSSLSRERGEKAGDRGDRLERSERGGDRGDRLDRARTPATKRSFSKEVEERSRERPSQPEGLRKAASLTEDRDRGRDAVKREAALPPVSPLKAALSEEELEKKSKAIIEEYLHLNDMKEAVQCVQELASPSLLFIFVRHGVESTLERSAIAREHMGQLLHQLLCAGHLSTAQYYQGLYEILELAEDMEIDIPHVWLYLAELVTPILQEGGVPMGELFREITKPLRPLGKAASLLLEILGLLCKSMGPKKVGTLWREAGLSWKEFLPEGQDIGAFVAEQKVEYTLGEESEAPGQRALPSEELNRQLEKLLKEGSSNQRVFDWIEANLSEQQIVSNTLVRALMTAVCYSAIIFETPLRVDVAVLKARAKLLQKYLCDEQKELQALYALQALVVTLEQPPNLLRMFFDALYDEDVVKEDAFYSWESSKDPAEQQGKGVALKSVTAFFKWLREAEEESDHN
eIF4H FP inh: inhibitors of RNA binding by human eIF4H. eIF4H fluorescence polarization binding assay. Q15056. 0.94% of 290,000 active. inhibition, % at 35 µM;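 note: calls also rest on retests at 20 µM and on dose response follow-up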
PABP FP inh: PABP-poly(A) binding inhibition; calls only at 35 µM; PABP-poly(A) RNA binding, fluorescence polarization; 1% of 290,000 active;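 note: calls also rest on retests at 20 µM and on dose response follow-up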
A number is an active result; – = inactive; ? = inconclusive; · = no result given; + = active, no number; [ ] = another dose, or the depositor's remark. Unless noted, the rule behind the calls is not given here.

SMILES	PABP1 MLLE inh	EBV gp42 block	eIF4E-4G inh	eIF4H FP inh	PABP FP inh
Cc1c(NC(=O)COC(=O)Cc2ccc(Br)cc2)c(=O)n(-c2ccccc2)n1C	–	·	·	·	·
CCC(C)N(C(=O)CSc1ccc(NC(C)=O)cc1)C1CCS(=O)(=O)C1 (configuration not stated)	45	–	–	–	–
COc1ccc(-c2cn3cccnc3n2)cc1NC(=O)c1cc(OC)c(OC)c(OC)c1	–	–	–	+	+
O=C(N/N=C/c1cc(Br)cc(Cl)c1O)c1ccc2c(c1)OCO2	–	·	·	·	·
Cc1cccnc1NC(=O)C1CCC1	–	·	·	–	–
CCCC1C(c2ccc(OC)cc2)C(C#N)(C#N)C2(C#N)CC1(N)NC2=O (configuration not stated)	–	–	–	–	+
CCCCNC(=O)C1(C)CCCCCN1Cc1cc2ccccc2o1 (configuration not stated)	–	·	·	·	·
N#CC(C(=O)NCCc1ccccc1)c1nc2ccccc2nc1N1CCCCC1 (configuration not stated)	–	–	–	–	–
Nc1ncc([N+](=O)[O-])cc1S(=O)(=O)c1ccccc1	–	·	·	·	·
Cc1[nH]c(C)c(S(=O)(=O)N2CCCCC2)c1C(=O)N1CCCCC1	–	·	·	–	–
CCOC(=O)N1CCC(NS(=O)(=O)c2ccc3c(c2)oc(=O)n3C)CC1	–	–	–	66.8	+
Cc1cccc(N(C)C(=O)CCS(=O)(=O)c2cc3c(cc2Cl)NC(=O)CO3)c1	39	·	·	–	–
COC(=O)c1sccc1NC(=S)Nc1ccccc1	–	–	–	–	–
CCOC(=O)C1CCCN(c2nc3ccccc3nc2C(C#N)C(=O)NCc2ccccc2)C1 (configuration not stated)	–	54	–	–	–
COc1ccc(C(=O)Nc2nnc(CC(=O)N/N=C/c3ccc(O)cc3O)s2)cc1	–	·	·	75.8	–
COc1ccc(C2=CSC3=NCCN23)cc1F	–	–	38[fluorescence artefact?]	–	–
Cc1cccc(-n2c(SCc3cc(=O)n4ccsc4n3)nc3ccccc32)c1	–	77.9	–	–	–
Cc1cccc(C)c1C(O)c1ncc(-c2cccc(F)c2)[nH]1 (configuration not stated)	–	·	·	·	·
C=CCN(C/C(=N\O)c1sc(C(=O)OCC)nc1C)c1cccc(Br)c1	–	·	·	·	·
CCOC(=O)CNC(=O)CSc1nc(-c2cccc(C)c2)ns1	41	–	–	–	–
COc1ccc(C2=CC(=O)C=CC2=O)cc1	·	–	41	–	–
CC1CCN(C(=S)NC(=O)c2cccs2)CC1	–	–	–	–	–
COc1ccc(NCC(=O)N/N=C/C=C/c2ccccc2[N+](=O)[O-])cc1	–	–	–	–	+
NC1(CO)COC(c2ccccc2)OC1 (configuration not stated)	–	·	·	·	·
CCCN(CCC)C(=O)c1ccc2c(=O)n(Cc3ccco3)c(=S)[nH]c2c1	–	–	–	–	–
SMILES	PABP1 MLLE inh	EBV gp42 block	eIF4E-4G inh	eIF4H FP inh	PABP FP inh
CCOc1cccc(=O)c2c(C)n(CC(=O)c3ccccc3)c(C)c12	–	–	–	–	–
Cc1ccc(C)c(NS(=O)(=O)c2ccc3[nH]c(=O)oc3c2)c1	–	–	–	?	+
Cc1nnc(N2C(=O)c3oc4ccccc4c(=O)c3C2c2ccco2)s1 (configuration not stated)	47.9	–	–	–	–
CSC1=N/C(=C\c2ccc(Br)o2)C(=O)S1	–	–	–	57.3	+
O=C(O[C@@H]1Cc2c(O)cc(O)cc2O[C@@H]1c1cc(O)c(O)c(O)c1)c1cc(O)c(O)c(O)c1	·	–	–	80.1	+
Cc1c(S(=O)(=O)N2CCN(c3ccccc3)CC2)c(=O)n(C)c(=O)n1C	–	–	–	–	–
CC(=O)N(C(C)=O)N1C(=O)c2cccc3c(N4CCOCC4)ccc(c23)C1=O	–	–	–	?	–
CCN1CC(CN(C)Cc2cn(-c3cccc(C)c3)nc2-c2cccc(F)c2)CC1=O (configuration not stated)	–	–	–	–	–
CCn1c(=O)c2c3c(sc2n2c(=S)[nH]nc12)CCC3	–	–	51.9	–	–
O=C(O)COc1ccc2c(c1)O/C(=C\c1ccco1)C2=O	–	·	·	77	+
CCCN(CC(=O)Nc1ccccc1OC)C(=O)c1nc2nc(C)ccn2n1	–	·	·	·	·
CC(CN1CCCCCC1)C(=O)NN (configuration not stated)	–	–	–	+	+
O=C(CN1C(=O)C(=O)N(C2CCCC2)C1=O)NCCc1ccc(Cl)cc1Cl	–	·	·	·	·
Cc1nc2c([nH]1)C1(CCN(Cc3ccccc3)CC1)C(C#N)=C(N)O2	–	–	–	45.0	+
CCOC(=O)c1c(-c2ccc(-c3ccccc3)cc2)csc1NC(=O)C1C2CCC(O2)C1C(=O)O (configuration not stated)	–	–	–	?	–
